Test results as given in PubChem BioAssay AID463173 (ICCB-Longwood Screening Facility, Harvard Medical School, 2010).
Hit rate of the full screen: of about 52,000 compounds, about 4,300 (8.3%) were called active. This is one part of a sample in which actives are shown more often than they occur. Unmarked numbers belong to inactive results. No stated cut-off is given here; in the data, active means survival mostly below about 52% (no sharp cut-off); inactive means mostly above about 56%.

system: DeltatarO mutant; test: growth inhibition of S. aureus wild type versus tarO mutant, primary screen, teichoic acid synthesis inhibitors, RN4220, OD600 (AID 463173); conditions: OD600, 18 h, hits give low values, screened at 18.75 µg/mL (by protocol)

Structure (SMILES) | survival
CCOc1ccc(C2C(=O)N(C3CCCCCC3)CC(=O)N2CCc2ccccc2)cc1OC (stereo not given) | 88%
O=C(Cc1ccc(F)cc1)Nc1nncs1 | 99%
O=C1CC(c2nc(-c3ccc(Cl)cc3)no2)CN1c1ccc2c(c1)OCCO2 (stereo not given) | 115%
N#CC1(Nc2ccccc2Cl)C(=O)Nc2ccccc21 (stereo not given) | 69%
COc1ccc(-c2cc(C(F)(F)F)nc(NCc3ccccc3)n2)cc1 | -4% (active)
COc1ccc(-c2cc(C(F)(F)F)nc(SCC(=O)N(C)Cc3ccccc3)n2)cc1OC | 33% (active)
C=CCNC(=O)Cc1c(O)c2ccccc2[nH]c1=O | 101%
Cc1ccccc1S(=O)(=O)Cc1ccc(C(=O)NCc2ccccc2Cl)o1 | 56%
O=C(CSc1ncc(CO)n1Cc1ccccc1)Nc1nc2ccccc2s1 | 122%
Cc1noc(NS(=O)(=O)c2ccc(NC(=O)COc3ccccc3Br)cc2)c1C | 53%
Cc1nn2c(=O)cc(COC(=O)c3cccc(NC(=O)c4ccc(C(C)(C)C)cc4)c3)nc2s1 | 85%
Cc1ccc(C)c(Nc2nc3nonc3nc2Nc2cccc(C)c2C)c1 | 2% (active)
Cc1ccc(C(=O)c2cn(Cc3c(F)cccc3Cl)c3nc(C)ccc3c2=O)cc1 | 62%
CCOc1ccccc1CC1C(=O)Nc2ccc(Br)cc21 (stereo not given) | 59%
COC(=O)c1cc2sc(Cl)cc2n1CC(=O)Nc1cc(OC)cc(OC)c1 | 84%
CCC(CO)Nc1ncnc2c1cnn2-c1ccc(C)cc1 (stereo not given) | -5% (active)
CC(=O)c1cccc(NS(=O)(=O)c2cccc(S(=O)(=O)c3ccc(Br)cc3)c2)c1 | 55%
COc1cccc(NC(=O)CCS(=O)(=O)c2ccc3c(c2)oc(=O)n3C)c1 | 89%
Cc1c(-c2ccccc2)n(-c2ccccc2O)c2nc3c(c(=O)n(C)c(=O)n3C)n12 | 94%
Cc1ccc2nc(N3CCN(C(=O)C4COc5ccccc5O4)CC3)sc2c1 (stereo not given) | 89%
O=C(O)c1ccccc1C(=O)Nc1ccc(Br)c2cccnc12 | 49%
Cc1ccc(-n2nnc(-c3nsc(NC(=O)c4ccccc4C)n3)c2C)cc1Cl | 134%
O=C(c1ccc(F)cc1)c1cn(Cc2ccccc2F)c2cc3c(cc2c1=O)OCCO3 | 83%
CCC(=O)NC1CCNCC1 | 76%
COc1ccc(-c2cc(C(F)(F)F)nc(SCC(=O)N3CCCCC3)n2)cc1OC | 71%
